Data on five compounds can be found in PubChem BioAssay (Tox21).

Values without a mark were called inactive. Records with an inconclusive call do not appear. The source made the active and inactive calls. Unless noted, the call rests on the fitted dose curve.

Experiment [1] in a line: Nuclear factor erythroid 2-related factor 2/antioxidant responsive element (Nrf2/ARE) small molecule agonists: qHTS cell viability counter screen in human keratinocytes (AID 1919968; active means well fitted curve in the direction sought with a large enough effect in the repeat runs; an effect the other way counts as inactive or inconclusive; further: nearly all actives have a fitted effect of over 55% in size). The essentials:
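Cytotoxicity was multiplexed with the Nrf2/ARE luciferase assay in the same wells. Stably transfected HaCaT keratinocytes were treated with test compounds for 23 h at 37 C. Cell viability was then measured by CellTiter-Fluor fluorescence.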

Experiment [2] in a line: Nuclear factor erythroid 2-related factor 2/antioxidant responsive element (Nrf2/ARE) small molecule agonists: luciferase reporter gene qHTS assay in human keratinocytes (AID 1919969). Further: nearly all actives have a fitted effect of over 35% in size. Further: potency means the concentration at half of the fitted maximal effect.
Experiment [3] addresses Gonadotropin-releasing hormone receptor (Homo sapiens) (UniProt P30968). Kind of experiment: Human gonadotropin-releasing hormone receptor (GnRHR) small molecule agonists, calcium flux assay in GnRHR-HEK293 cells (AID 1920063). Further: nearly all actives have a fitted effect of over 35% in size. The gist of the method:
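Agonist activity was measured as intracellular calcium flux in HEK293 cells engineered to stably express human GnRHR. After dye loading for 1 hour at 37 C, compounds in DMSO were added and fluorescence was followed for 3 minutes.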
(Calcium flux is commonly read through the fluorescence of an indicator in the cells.)

Experiment [4] concerns the target KiSS-1 receptor (Homo sapiens) (UniProt Q969F8). Kind of experiment: Human kisspeptin (KISS1R) small molecule agonists, calcium flux assay in KISS1R-HEK293 cells (AID 1920064; active means well fitted curve in the direction sought with a large enough effect in the repeat runs; an effect the other way counts as inactive or inconclusive). The essentials: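 Agonist activity is monitored as intracellular calcium rise in engineered HEK293 cells carrying human KISS1R. Cells are dye-loaded for 1 h at 37 C before compound addition, and fluorescence is recorded for 3 min.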

Experiment [5] can be described thus: G protein-coupled receptor (GPCR) small molecule agonists, calcium flux assay: HEK293 wild type cell line counter screen (AID 1920065). The essentials: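 Seed cells, incubate 18 h (37 C, 5% CO2); add calcium dye, 1 h at 37 C; pin-transfer compounds, ATP control or DMSO; read fluorescence 480/540 nm each second for 3 min.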
Experiment [6] can be described thus: p53 small molecule agonists, cell-based qHTS assay with human liver microsomes (AID 1963577).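 Further: p53 response element beta-lactamase reporter cells with liver microsomes plus NADPH.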 The essentials: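 With metabolic activation: human liver microsomes (0.5 mg/mL final) plus NADPH (0.5 mg/mL final) added alongside compounds to p53RE-bla cells; 16 h 37 C exposure; beta-lactamase read by LiveBLAzer fluorescence.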
Experiment [7] is described as follows: p53 small molecule agonists, cell-based qHTS assay with rat liver microsomes (AID 1963578). The essentials: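 Metabolic activation by rat liver microsomes and NADPH, each 0.5 mg/mL final, added right after compounds to p53RE-bla reporter cells (4,000/well, plated 5 h earlier). 16 h at 37 C, then LiveBLAzer substrate for 2 h at room temperature in the dark; fluorescence read-out.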
In general terms: In qHTS, concentration-response curves come from the screen itself.

Experiment [8] can be described thus: p53 small molecule agonists, cell-based qHTS assay with human liver microsomes: qHTS cell viability counter screen (AID 1963579). Further: nearly all actives have a fitted effect of over 45% in size. The gist of the method:
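Metabolic activation used human liver microsomes and NADPH, both 0.5 mg/mL final, over 16 hours at 37 C on p53RE-bla cells (4,000/well). Cytotoxicity measured by CellTiter-Glo luminescence, 30 min at room temperature.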

Experiment [9] in a line: p53 small molecule agonists, cell-based qHTS assay with rat liver microsomes: qHTS cell viability counter screen (AID 1963580). Further: nearly all actives have a fitted effect of over 45% in size. The gist of the method: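 Rat liver microsome (0.5 mg/mL final) and NADPH (0.5 mg/mL final) co-incubation with compounds for 16 h at 37 C on HCT-116 p53RE-bla cells; cytotoxicity taken from intracellular ATP luminescence.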
Experiment [10] is described as follows: p53 small molecule agonists, cell-based qHTS assay: qHTS cell viability counter screen (AID 1963581). Further: nearly all actives have a fitted effect of over 45% in size. The essentials: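 Viability was counter-screened in parallel with the p53 agonist reporter by measuring intracellular ATP luminescence in the same HCT-116 p53RE-bla wells after 16 h compound treatment at 37 C.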
The nature of experiment [11]: p53 small molecule agonists, cell-based qHTS assay (AID 1963582; active means well fitted activation curve with a large enough effect in the signal ratio in the repeat runs, not every such curve was filed as active; the % refers to the signal ratio). The essentials:
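Cells carrying a p53-responsive bla reporter are treated with test compounds for 16 h at 37 C; beta-lactamase activity is then detected with LiveBLAzer B/G FRET substrate after 2 h at room temperature.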

Experiment [12] concerns the target 5-hydroxytryptamine receptor 2A (Homo sapiens) (UniProt P28223). Description: 5-hydroxytryptamine receptor 2A (HTR2A) small molecule antagonists, cell-based qHTS assay (AID 1963586). Further: nearly all actives have a fitted effect of over 45% in size. The gist of the method:
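CHO cells stably expressing human HTR2A were plated for 18 h at 37 C, then loaded with calcium dye for 1 h. Compounds were preincubated 5 min at room temperature before DOI (4 nM solution) was added. Kinetic fluorescence was read for 3 min.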

Experiment [13] has the same target. Description: 5-hydroxytryptamine receptor 2A (HTR2A) small molecule agonists, cell-based qHTS assay (AID 1963587). Further: nearly all actives have a fitted effect of over 30% in size. The essentials:
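Kinetic calcium-flux fluorescence (2 min, 1 sec intervals) after compound addition in agonist mode. HTR2A-CHO cells were cultured 18 h, then dye-loaded 1 h at 37 C.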

Experiment [14] has as its target Muscarinic acetylcholine receptor M1 (Homo sapiens) (UniProt P11229). Description: Cholinergic receptor muscarinic 1 (CHRM1) small molecule antagonists, cell-based qHTS assay (AID 1963588). Further: nearly all actives have a fitted effect of over 40% in size. The essentials: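 Compounds were tested at 15 concentrations in three independent runs. Dye-loaded CHRM1-CHO cells were exposed 5 min at room temperature before stimulation by acetylcholine added at 50nM. Intracellular calcium was read kinetically on FDSS for 3 min.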

The target is the same in experiment [15]. Kind of experiment: Cholinergic receptor muscarinic 1 (CHRM1) small molecule agonists, cell-based qHTS assay (AID 1963589). Further: nearly all actives have a fitted effect of over 35% in size. The gist of the method: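 Cells were plated and incubated 18 h at 37 C/5% CO2, loaded with calcium dye for 1 h at 37 C, then treated with compounds in DMSO. Fluorescence was recorded kinetically at 1 sec intervals.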
Experiment [16] in a line: cAMP Responsive Elements (CRE) small molecule agonists, cell-based qHTS assay (AID 1963590). The essentials: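 Cells carrying a CRE-driven beta-lactamase reporter (HEK 293T) are seeded, incubated overnight (18 h), and treated with test compounds for 3 h at 37 C; reporter activity is then detected with a FRET substrate after 2 h at room temperature.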
A short description of experiment [17]: cAMP Responsive Elements (CRE) small molecule antagonists, cell-based qHTS assay (AID 1963591; active means well fitted inhibition curve with a large enough effect in the signal ratio in the repeat runs, not every such curve was filed as active; the % refers to the signal ratio). The gist of the method: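 Cells (CRE-bla HEK 293T, DMEM with 10% dialyzed FBS and 25 mM HEPES) are seeded and incubated 18 h. Compounds are added with NKH477 agonist at 0.25 uM final for 3 h, then FRET substrate for 2 h.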
Experiment [18] concerns the target Beta-2 adrenergic receptor (Homo sapiens) (UniProt P07550). Description: Adrenergic beta2 receptor (ADRB2) small molecule antagonists, cell-based qHTS assay (AID 1963592). Further: series mostly up to about 92 µM; nearly all actives have a fitted effect of over 50% in size. The essentials:
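Assay format: CHO-ADRB2 cells, 18-20hr seeding at 37C/5% CO2, then compound plus 1nM isoproterenol agonist mix for 0.5hr RT. Homogeneous time-resolved fluorescence cAMP detection after 1hr, expressed as 665/615 nm ratio.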

Experiment [19] addresses D(2) dopamine receptor (Homo sapiens) (UniProt P14416). Kind of experiment: Dopamine D2 receptor (DRD2) small molecule agonists, cell-based qHTS assay (AID 1963594). Further: nearly all actives have a fitted effect of over 35% in size. The essentials:
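cAMP accumulation in DRD2-HEK293 cells measured by HTRF after 1 h detection; compounds added 10 min before NKH477 (200nM […]) forskolin-analogue stimulation, 30 min at room temperature, with Ro20-1724 present at 0.1 mM final.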

Experiment [20] has the same target. Kind of experiment: Dopamine D2 receptor (DRD2) small molecule antagonists, cell-based qHTS assay (AID 1963595; active means well fitted inhibition curve with a large enough effect in the signal ratio in the repeat runs, with a control signal flat; the % refers to the signal ratio). The gist of the method:
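In this cell-based antagonist screen, compounds act for 10 min at room temperature before a 30 min challenge with 12 nM quinpirole and 200 nM NKH477. cAMP is quantified by HTRF competition in DRD2-HEK293 cells containing 0.1 mM Ro20-1724.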
On the % scale 0 is the no-effect control and ±100 the full control effect.

Muscarinic acetylcholine receptor M1 (Homo sapiens), sequence (P11229 whole entry, looked up): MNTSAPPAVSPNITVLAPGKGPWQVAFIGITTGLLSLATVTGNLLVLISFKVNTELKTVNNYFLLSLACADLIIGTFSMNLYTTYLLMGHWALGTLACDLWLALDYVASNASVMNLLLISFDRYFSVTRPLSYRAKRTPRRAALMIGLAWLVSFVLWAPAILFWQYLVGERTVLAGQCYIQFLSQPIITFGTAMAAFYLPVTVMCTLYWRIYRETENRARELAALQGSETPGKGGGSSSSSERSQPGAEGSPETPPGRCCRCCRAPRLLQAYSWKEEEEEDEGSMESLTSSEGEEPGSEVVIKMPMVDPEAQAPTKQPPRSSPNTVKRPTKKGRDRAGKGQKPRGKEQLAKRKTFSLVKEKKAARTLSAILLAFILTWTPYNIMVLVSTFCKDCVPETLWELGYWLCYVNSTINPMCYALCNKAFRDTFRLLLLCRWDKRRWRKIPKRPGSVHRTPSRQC
Gonadotropin-releasing hormone receptor (Homo sapiens), sequence (P30968 whole entry, looked up): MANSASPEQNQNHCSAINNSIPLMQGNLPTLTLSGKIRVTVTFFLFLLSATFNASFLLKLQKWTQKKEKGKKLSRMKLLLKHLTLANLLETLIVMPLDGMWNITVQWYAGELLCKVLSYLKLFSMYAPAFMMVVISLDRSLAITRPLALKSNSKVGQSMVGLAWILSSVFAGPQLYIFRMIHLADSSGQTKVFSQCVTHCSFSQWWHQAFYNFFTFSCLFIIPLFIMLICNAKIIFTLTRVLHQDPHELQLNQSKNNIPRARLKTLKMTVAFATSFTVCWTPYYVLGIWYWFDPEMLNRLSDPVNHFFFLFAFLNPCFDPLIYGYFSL
Beta-2 adrenergic receptor (Homo sapiens), sequence (P07550 whole entry, looked up): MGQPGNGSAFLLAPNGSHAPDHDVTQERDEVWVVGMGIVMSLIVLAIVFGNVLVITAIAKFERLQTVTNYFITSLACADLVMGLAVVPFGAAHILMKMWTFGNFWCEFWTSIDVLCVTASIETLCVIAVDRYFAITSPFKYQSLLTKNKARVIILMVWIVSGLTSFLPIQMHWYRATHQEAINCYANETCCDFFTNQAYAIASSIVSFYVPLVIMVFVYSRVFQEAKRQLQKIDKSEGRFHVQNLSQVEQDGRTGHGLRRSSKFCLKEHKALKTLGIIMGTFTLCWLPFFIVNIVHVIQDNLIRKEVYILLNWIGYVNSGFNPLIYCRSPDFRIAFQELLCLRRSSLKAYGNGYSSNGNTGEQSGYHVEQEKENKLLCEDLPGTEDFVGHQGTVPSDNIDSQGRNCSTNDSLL
KiSS-1 receptor (Homo sapiens), sequence (Q969F8 whole entry, looked up): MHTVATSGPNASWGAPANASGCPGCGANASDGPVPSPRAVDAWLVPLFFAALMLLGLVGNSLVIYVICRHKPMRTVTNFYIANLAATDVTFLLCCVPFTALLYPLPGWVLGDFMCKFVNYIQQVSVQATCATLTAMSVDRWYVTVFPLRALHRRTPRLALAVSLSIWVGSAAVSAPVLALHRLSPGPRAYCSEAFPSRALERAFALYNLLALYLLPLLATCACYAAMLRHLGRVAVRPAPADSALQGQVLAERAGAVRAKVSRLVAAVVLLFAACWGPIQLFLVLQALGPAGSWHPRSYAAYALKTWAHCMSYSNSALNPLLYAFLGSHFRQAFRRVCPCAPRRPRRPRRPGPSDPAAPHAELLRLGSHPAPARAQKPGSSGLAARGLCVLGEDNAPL
5-hydroxytryptamine receptor 2A (Homo sapiens), sequence (P28223 whole entry, looked up): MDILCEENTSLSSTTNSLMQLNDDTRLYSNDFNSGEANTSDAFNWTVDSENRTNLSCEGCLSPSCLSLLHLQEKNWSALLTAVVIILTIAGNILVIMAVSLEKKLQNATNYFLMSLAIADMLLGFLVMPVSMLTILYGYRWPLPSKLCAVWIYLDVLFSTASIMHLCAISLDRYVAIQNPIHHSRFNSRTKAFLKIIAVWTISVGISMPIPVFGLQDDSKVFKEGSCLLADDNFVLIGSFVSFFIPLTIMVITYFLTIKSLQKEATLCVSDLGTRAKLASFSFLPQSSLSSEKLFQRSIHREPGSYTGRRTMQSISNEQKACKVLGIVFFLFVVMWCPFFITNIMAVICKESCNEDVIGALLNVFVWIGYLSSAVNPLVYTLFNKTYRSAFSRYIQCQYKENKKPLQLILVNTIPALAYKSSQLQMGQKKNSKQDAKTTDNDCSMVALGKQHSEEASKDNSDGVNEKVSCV
D(2) dopamine receptor (Homo sapiens), sequence (P14416 whole entry, looked up): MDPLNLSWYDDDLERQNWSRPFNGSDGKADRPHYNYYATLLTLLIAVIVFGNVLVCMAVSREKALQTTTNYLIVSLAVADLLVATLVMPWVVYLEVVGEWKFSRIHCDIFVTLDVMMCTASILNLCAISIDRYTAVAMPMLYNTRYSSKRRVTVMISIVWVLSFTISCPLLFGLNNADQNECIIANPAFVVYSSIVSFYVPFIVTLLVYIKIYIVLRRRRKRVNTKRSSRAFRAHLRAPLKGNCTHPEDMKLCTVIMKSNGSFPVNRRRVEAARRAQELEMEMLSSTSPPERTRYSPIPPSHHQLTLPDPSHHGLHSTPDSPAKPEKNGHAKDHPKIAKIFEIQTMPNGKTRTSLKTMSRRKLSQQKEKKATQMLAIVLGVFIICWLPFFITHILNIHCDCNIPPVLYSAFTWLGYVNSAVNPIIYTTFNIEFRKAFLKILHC

Take `Cc1ccc(C=O)cc1`: the Potency entry in [1], in [2], in [3], in experiment [4], in experiment [5] and in [6] was “inactive” each time. Also, the Potency result in experiment [7], in experiment [8], in experiment [9], in [10], in [11] and in [12] was “inactive” in each case. The Potency result in experiment [13], in experiment [14], in experiment [15], in experiment [16], in experiment [17] and in experiment [18] was “inactive” in each case. The Potency entry in [19] and in experiment [20] was “inactive” throughout.

For `NC(=S)Nc1cccc2ccccc12`, the activity change, negative = cytotoxicity in experiment [1] was -1.52% [at 8.39 µM]; in experiment [8] it was 3.12% [at 5.99 µM]; in [9] it was 8.96% [at 5.99 µM]; in [10] it was 19.8% [at 5.99 µM]. Further, the activity, positive = activation in experiment [2] was -4.89% [at 8.39 µM]. The activity change in experiment [3] was 0.074% [at 5.22 µM, active compounds read high]. Also, the activation was 6.64% [at 6.97 µM] in experiment [4]; -0.659% [at 5.23 µM] in [5]; 6% [at 5.99 µM] in experiment [6]; 0.459% [at 5.99 µM] in experiment [7]; -2.75% [at 5.99 µM] in [11]; 1.75% [at 7.02 µM] in [13]. Also, the activation in experiment [15] is 0.152% [at 6.97 µM]; in experiment [16] it was -1.04% [at 8.39 µM]; in experiment [19], 2.03% [at 8.39 µM]. Moreover, the activity, negative = inhibition in experiment [12] was 12.8% [at 5.62 µM]; in experiment [14], -5.9% [at 5.58 µM]. The activity change, negative = inhibition is 1.21% [at 8.39 µM] in experiment [17] and -0.294% [at 8.38 µM] in experiment [20].

Regarding `CC(=O)CC/C=C(\C)CC/C=C(\C)CC/C=C(\C)CCC=C(C)C`, the Potency entry in [1], in experiment [3], in experiment [4], in experiment [5], in [6] and in experiment [7] was “inactive” each time. In addition, the Potency result in [8], in [9], in experiment [10], in [11], in [12] and in experiment [13] was “inactive” each time. In addition, the Potency entry in experiment [14], in experiment [15], in experiment [16], in [17], in [18] and in experiment [20] was “inactive” throughout. Further, the Potency in [2] is 26.6 µM (active).

For the compound `CC(COC(=O)c1ccccc1)OC(=O)c1ccccc1` (stereo unspecified), the Potency result in experiment [1], in experiment [2], in experiment [3], in experiment [4], in experiment [5] and in [6] was “inactive” each time. Moreover, the Potency result in experiment [7], in experiment [8], in experiment [9], in experiment [10], in experiment [11] and in experiment [12] was “inactive” in each case. The Potency entry in experiment [13], in experiment [14], in [15], in experiment [16], in experiment [17] and in [19] was “inactive” each time. For the same compound, the Potency entry in experiment [20] was “inactive”.

Consider `O=Cc1ccc(C(=O)O)cc1`, for which the Potency result in experiment [1], in [2], in experiment [3], in experiment [4], in experiment [5] and in experiment [6] was “inactive” throughout. In addition, the Potency result in [7], in experiment [8], in experiment [9], in [10], in experiment [11] and in [12] was “inactive” in each case. The Potency result in experiment [13], in experiment [14], in experiment [15], in experiment [16], in [17] and in experiment [18] was “inactive” in each case. The Potency result in [20] was “inactive”.
